Results filed as inconclusive are left out. Where a call stands in place of a potency, no number is given. The source made the active and inactive calls. Unless noted, calls come from the whole dose curve; as a rule, active = well fitted curve in the direction sought with a large enough effect; inconclusive = small, poorly fitted or top-dose-only effect, or another doubt; inactive = no such curve, though single readings can be large; an effect the other way counts as inactive or inconclusive.
What was measured:
[1] = Validation screen for small molecules that induce DNA re-replication in SW480 colon adenocarcinoma cells (AID 504364)
In short: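 Hoechst-stained SW480 nuclei, imaged at 405 nm excitation after 48 hr compound exposure, were counted for elevated DNA content as the re-replication signal.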

[2] = target: Peptidyl-prolyl cis-trans isomerase NIMA-interacting 1 (Homo sapiens) (UniProt Q13526); assay: qHTS Validation Assay to Find Inhibitors of Pin1 (AID 504536; active = well fitted inhibition curve with a large enough effect in the polarisation, with a control signal flat, not every such curve was filed as active; the % refers to the polarisation)
Peptidyl-prolyl cis-trans isomerase NIMA-interacting 1 (Homo sapiens), sequence (Q13526 whole entry, looked up): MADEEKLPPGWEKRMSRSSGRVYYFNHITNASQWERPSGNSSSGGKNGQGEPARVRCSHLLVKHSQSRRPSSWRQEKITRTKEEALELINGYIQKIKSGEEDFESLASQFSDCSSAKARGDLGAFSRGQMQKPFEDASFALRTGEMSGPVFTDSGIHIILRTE
In short: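 Fluorescence polarization competition: compounds (titration) displace HiFluor-488-labeled Pin1-1b peptide from Pin1 (0.3 uM final) in pH 7.5 HEPES buffer with DTT, 10 min at room temperature; %Activity normalized to no-enzyme wells, curves fitted.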

[3] = target: Phosphoglycerate kinase, glycosomal (Trypanosoma brucei brucei) (UniProt P07378); assay: qHTS Validation Assay to Find Inhibitors of Phosphoglycerate Kinase (AID 504547); note: potency is the fitted concentration of half-maximal effect
Phosphoglycerate kinase, glycosomal (Trypanosoma brucei brucei), sequence (P07378 whole entry, looked up): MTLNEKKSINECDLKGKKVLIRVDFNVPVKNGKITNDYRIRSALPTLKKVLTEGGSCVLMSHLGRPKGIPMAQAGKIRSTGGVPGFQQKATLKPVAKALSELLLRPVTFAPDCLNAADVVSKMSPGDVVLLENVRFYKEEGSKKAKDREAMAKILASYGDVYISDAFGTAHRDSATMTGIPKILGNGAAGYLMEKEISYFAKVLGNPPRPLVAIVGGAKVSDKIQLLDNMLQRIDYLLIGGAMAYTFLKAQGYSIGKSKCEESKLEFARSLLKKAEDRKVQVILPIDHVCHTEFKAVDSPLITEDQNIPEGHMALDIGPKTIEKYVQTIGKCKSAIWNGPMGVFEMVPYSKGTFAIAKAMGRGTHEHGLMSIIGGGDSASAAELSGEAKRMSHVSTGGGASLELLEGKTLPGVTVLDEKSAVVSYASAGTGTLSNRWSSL
In short: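 In TEA buffer (100mM, pH 7.6) containing 5mM MgCl2 and 0.01% Tween-20, the GAPDH-coupled PGK reaction proceeded for 60 minutes at room temperature before a single luminescence reading using Kinase-Glo Plus.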

[4] = target: phosphoglycerate mutase (Leishmania major) (UniProt Q4Q090); assay: qHTS Validation Assay to Find Inhibitors of Phosphoglycerate Mutase (AID 504548); conditions: Potency: inhibition qHTS;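 note: end-point luminescence from Kinase-GloPlus after the PGAM reaction; series mostly up to about 58 µM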
phosphoglycerate mutase (Leishmania major), sequence (Q4Q090 1-553): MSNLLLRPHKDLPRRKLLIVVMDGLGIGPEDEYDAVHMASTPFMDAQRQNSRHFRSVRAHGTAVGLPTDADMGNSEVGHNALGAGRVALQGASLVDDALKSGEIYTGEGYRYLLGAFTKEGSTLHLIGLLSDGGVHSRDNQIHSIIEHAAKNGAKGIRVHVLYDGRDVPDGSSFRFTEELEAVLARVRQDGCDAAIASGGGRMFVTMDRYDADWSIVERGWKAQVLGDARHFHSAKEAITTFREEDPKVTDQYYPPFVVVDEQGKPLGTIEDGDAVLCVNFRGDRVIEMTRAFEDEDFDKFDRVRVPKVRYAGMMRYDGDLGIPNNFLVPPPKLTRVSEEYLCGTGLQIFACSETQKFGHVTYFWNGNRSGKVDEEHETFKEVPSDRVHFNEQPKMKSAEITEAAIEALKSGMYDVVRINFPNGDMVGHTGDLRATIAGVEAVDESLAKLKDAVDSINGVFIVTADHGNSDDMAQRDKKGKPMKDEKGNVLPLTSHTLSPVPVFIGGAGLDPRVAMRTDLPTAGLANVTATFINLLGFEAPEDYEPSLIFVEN
In short: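 Inhibition of L. major PGAM was assessed by Kinase-GloPlus luminescence following a 45-minute room-temperature reaction with enzyme at 1.25nM final.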

[5] = target: Ubiquitin carboxyl-terminal hydrolase 1 (Homo sapiens) (UniProt O94782); assay: Inhibitors of USP1/UAF1: Pilot qHTS (AID 504865);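 note: rhodamine fluorescence freed from ubiquitin-rhodamine substrate followed over time; top concentration of the series differs between compounds; nearly all actives have a fitted effect of over 35% in size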
Ubiquitin carboxyl-terminal hydrolase 1 (Homo sapiens), sequence (O94782 whole entry, looked up): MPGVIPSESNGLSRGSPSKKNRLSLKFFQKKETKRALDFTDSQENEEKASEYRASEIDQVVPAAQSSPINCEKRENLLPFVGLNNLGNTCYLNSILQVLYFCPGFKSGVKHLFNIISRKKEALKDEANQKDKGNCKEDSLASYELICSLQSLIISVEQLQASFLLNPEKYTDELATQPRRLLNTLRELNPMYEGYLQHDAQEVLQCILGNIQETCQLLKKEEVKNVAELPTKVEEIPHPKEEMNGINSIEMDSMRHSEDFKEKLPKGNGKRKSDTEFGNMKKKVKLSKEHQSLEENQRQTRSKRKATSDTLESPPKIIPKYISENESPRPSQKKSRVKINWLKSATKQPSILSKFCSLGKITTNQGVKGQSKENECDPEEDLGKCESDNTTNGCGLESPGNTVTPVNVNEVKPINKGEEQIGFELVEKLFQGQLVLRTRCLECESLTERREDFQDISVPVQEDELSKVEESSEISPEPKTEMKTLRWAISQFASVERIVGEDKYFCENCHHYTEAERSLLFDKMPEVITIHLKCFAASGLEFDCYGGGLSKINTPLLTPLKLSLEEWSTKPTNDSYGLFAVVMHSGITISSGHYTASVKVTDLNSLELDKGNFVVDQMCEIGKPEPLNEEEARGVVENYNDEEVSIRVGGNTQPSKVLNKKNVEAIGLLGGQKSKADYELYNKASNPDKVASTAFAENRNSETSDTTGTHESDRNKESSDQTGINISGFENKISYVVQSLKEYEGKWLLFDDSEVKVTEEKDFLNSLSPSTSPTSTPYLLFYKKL
In short: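 1nM USP1/UAF1 + cpd, 15 min RT; start w/ Ub-Rho 150nM final; kinetic FL 480/540 nm, 6 reads q60 s. Buffer 50mM HEPES pH 7.8, 0.5mM EDTA, 1mM TCEP, 0.01% Tween-20, 0.1 mg/ml BSA.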

[6] = qHTS for Inhibitors of ATXN expression: Validation of Cytotoxic Assay (AID 588349)
In short: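 Toxicity of test compounds toward HEK293 cells is scored from cellular ATP content measured by CellTiter Glo. Cells receive titrated doses and incubate 72 hr at 37 degrees C beforehand.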

[7] = qHTS for Inhibitors of ATXN expression: Validation (AID 588378); note: series mostly up to about 57 µM; nearly all actives have a fitted effect of over 75% in size
In short: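 Cells: HEK293-ATXN2-FFLuc, phenol-red free DMEM, 2 h attachment. Compound pin-transfer, 24 h, 37 degrees C, 5% CO2. CellTiter-Fluor 30 min, Ex405/Em525; Bright-Glo 5 min, luminescence 2 s exposure.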

| Structure (SMILES) | Potency [1] | Potency [2] | Potency [3] | Potency [4] | Potency [5] | Potency [6] | Potency [7] |
| --- | --- | --- | --- | --- | --- | --- | --- |
| C=C/C(C)=C/[C@@]1(C)SC(=O)C(C)=C1O | inactive | – | – | – | – | – | – |
| C=C[C@@H]1CN2CC[C@@H]1C[C@H]2[C@H](O)c1ccnc2ccc(OC)cc12 | inactive | inactive | inactive | – | – | – | – |
| Oc1cc(O)cc(/C=C/c2ccc(O)c(O)c2)c1 | inactive | inactive | 23.9 µM (active) | inactive | inactive | – | – |
| CCN1/C(=C/C(C)=O)Sc2ccc(OC)cc21 | inactive | inactive | inactive | inactive | inactive | inactive | – |
| CC(C)(C)NCC(O)COc1nsnc1N1CCOCC1 (stereo not given) | inactive | – | – | – | – | – | – |
| NCCCS(=O)(=O)O | inactive | inactive | inactive | inactive | inactive | inactive | inactive |
| COc1cccc(C(=O)NCCN2CCN(c3ccc(Cl)cc3)CC2)c1 | inactive | inactive | inactive | inactive | inactive | inactive | – |
| OC[C@H]1O[C@@H](n2cnc3c(NC4CCCCC4)ncnc32)[C@H](O)[C@@H]1O | inactive | inactive | inactive | inactive | inactive | inactive | – |
| O=C(O)CC1CCCc2ccccc2C1O (stereo not given) | inactive | inactive | inactive | inactive | inactive | inactive | – |
| Cc1ccccc1CNc1ncnc2c1ncn2C1OC(CO)C(O)C1O (stereo not given) | inactive | inactive | inactive | inactive | inactive | inactive | – |
| O=C(O)CCCC[C@@H]1CCSS1 | inactive | inactive | inactive | inactive | inactive | inactive | inactive |
| O=c1[nH]c2ccccc2n1CCCN1CCN(C(c2ccccc2)c2ccccc2)CC1 | inactive | – | – | – | – | – | – |
| CC(C)(C)c1ccc(S(=O)(=O)/C=C/C#N)cc1 | inactive | inactive | inactive | inactive | inactive | – | – |

Reference: PubChem BioAssay (NCATS)
